PubChem BioAssay
The source made the active and inactive calls.

Assays:
[1] = binders of probe aFSTL3 on microarray, primary screen, stem cell growth factor project, biochemical, small-molecule microarray, fluorescence 635/667 (AID 1064); settings: higher = more signal;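 further: measures binding of the biotinylated anti-FSTL3 antibody to printed compounds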
[2] = binders from COS7 lysate, DM2A8 probe, primary screen, torsin A project, cell lysate, small-molecule microarray, fluorescence 635/667 (AID 1065); settings: higher = more signal, COS7 lysate expressing mutant human TOR1A
[3] = binders of probe aFGF2 on microarray, primary screen, stem cell growth factor project, biochemical, small-molecule microarray, fluorescence 635/667 (AID 1067); settings: higher = more signal;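 further: measures binding of biotinylated aFGF2 protein to printed compounds on slides; z-score merges feature fluorescence and signal-to-noise across triplicate slides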
[4] = binders of probe aFGF10 on microarray, primary screen, stem cell growth factor project, biochemical, small-molecule microarray, fluorescence 635/667 (AID 1071); settings: higher = more signal;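 further: score merges 667 nm spot intensity and signal to noise from triplicate slides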
[5] = target: Neurogenic locus notch homolog protein 2 (Homo sapiens) (UniProt Q04721); experiment: Notch2 binders on small-molecule microarrays, primary screen, biochemical, small-molecule microarray, 635 nm fluorescence, stem cell growth factors (AID 1073); settings: Notch2 binding, higher = more signal
[6] = target: Pro-neuregulin-1, membrane-bound isoform (Homo sapiens) (UniProt Q02297); experiment: NRG1 binders on small-molecule microarrays, primary screen, psychiatric disease protein project, biochemical, small-molecule microarray, fluorescence 635/667 (AID 1075); settings: NRG1 binding, 635 nm fluorescence, higher = more signal;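 further: score combines 667 nm spot fluorescence with signal to noise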
[7] = test system: Neuregulin-1 EGF-like domain; experiment: binders of neuregulin-1 EGF-like domain, primary screen, biochemical, small-molecule microarray, 635 nm fluorescence (AID 1081); settings: small-molecule microarray binding, higher = more signal;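 further: binding of the protein to compounds printed on small-molecule microarray slides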
[8] = FRG1 promoter luciferase signal modulators, primary screen, FRG1 inhibition for FSHD, cell-based, C2C12 myotubes, firefly/Renilla luciferase, luminescence (AID 1084); settings: higher = more signal, called active from +8 up or from −8 down
[9] = binders of probe aFST on microarray, primary screen, stem cell growth factor project, biochemical, small-molecule microarray, fluorescence 635/667 (AID 1086); settings: higher = more signal;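 further: score merges 667 nm fluorescence with signal-to-noise of each printed compound spot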
[10] = binders of probe aHhip on microarray, primary screen, stem cell growth factor project, biochemical, small-molecule microarray, fluorescence 635/667 (AID 1087); settings: higher = more signal;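 further: score merges spot fluorescence at 667nm with spot signal to noise ratio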
[11] = test system: PRMT1 (protein arginine N-methyltransferase 1); experiment: PRMT1 binders on small-molecule microarrays, primary screen, biochemical, small-molecule microarray, 635 nm fluorescence (AID 1088); settings: small-molecule microarray binding, higher = more signal;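 further: binding of Prmt1 protein to compounds spotted on small-molecule microarray slides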
[12] = yeast growth modulation, basal conditions, primary screen, YJM789 clinical isolate, OD600, 24 h (AID 1089);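 further: growth of clinical yeast isolate S. cerevisiae YJM 789 seeded 1000 cells per well; test concentration not given here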; settings: S. cerevisiae YJM789 growth, higher = more signal, called active from +8 up or from −8 down
[13] = fission yeast growth modulation, primary screen, strain 972, OD600, 24 h, no modulator (AID 1090);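 further: basal condition with compound alone and no growth modifier present; test concentration not given here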; settings: S. pombe 972 growth, higher = more signal, called active from +8 up or from −8 down
[14] = S. cerevisiae growth modulation with rapamycin, primary screen, strain BY4716, OD600, 96 h (AID 1091); settings: higher = more signal, called active from +8 up or from −8 down; further: test concentration not given here
[15] = target: Torsin-1A-interacting protein 2 (Homo sapiens) (UniProt Q8NFQ8); experiment: LULL1 binders on small-molecule microarray, primary screen, cell lysate, human LULL1 lysate, 635/667 nm fluorescence (AID 1092); settings: hLULL1 lysate binding, 635 nm fluorescence, higher = more signal;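 further: probe is lysate of COS7 cells overexpressing human LULL1; score merges per-feature 667 nm fluorescence with signal-to-noise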
[16] = E. coli growth modulation, two-sided OD650, primary screen, E. coli filamentation project, strain DRC41, 24 h (AID 1093); settings: OD650, 24 h, higher = more signal, called active from +8 up or from −8 down;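 further: MC1000 strain lacking acrAB efflux and sulA so SOS filamentation is blocked; test concentration not given here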
[17] = small-molecule microarray binders of probe aLefty2, primary screen, biochemical, biotinylated probe, 635/667 nm fluorescence (AID 1094); settings: higher = more signal;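 further: score merges spot fluorescence near 667 nm with spot signal-to-noise ratio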
[18] = test system: Noggin (protein binding on small-molecule microarray); experiment: Noggin binders on small-molecule microarray, primary screen, biochemical, 635/667 nm fluorescence (AID 1095); settings: 635 nm fluorescence, higher = more signal;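 further: score merges 667 nm feature fluorescence with signal to noise over triplicate slides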
[19] = target: Neurogenic locus notch homolog protein 3 (Homo sapiens) (UniProt Q9UM47); experiment: NOTCH3 binders on small-molecule microarray, primary screen, biochemical, 635/667 nm fluorescence (AID 1096); settings: NOTCH3 binding, 635 nm fluorescence, higher = more signal
[20] = small-molecule microarray binders of probe aEGFR, primary screen, biochemical, biotinylated probe, 635/667 nm fluorescence (AID 1097); settings: higher = more signal;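 further: probe is a biotinylated anti-EGFR antibody binding compounds printed on slides; score combines fluorescence near 667 nm and signal to noise of each spot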

Pro-neuregulin-1, membrane-bound isoform (Homo sapiens), sequence (Q02297 whole entry, looked up, the tested form may be a part, canonical isoform): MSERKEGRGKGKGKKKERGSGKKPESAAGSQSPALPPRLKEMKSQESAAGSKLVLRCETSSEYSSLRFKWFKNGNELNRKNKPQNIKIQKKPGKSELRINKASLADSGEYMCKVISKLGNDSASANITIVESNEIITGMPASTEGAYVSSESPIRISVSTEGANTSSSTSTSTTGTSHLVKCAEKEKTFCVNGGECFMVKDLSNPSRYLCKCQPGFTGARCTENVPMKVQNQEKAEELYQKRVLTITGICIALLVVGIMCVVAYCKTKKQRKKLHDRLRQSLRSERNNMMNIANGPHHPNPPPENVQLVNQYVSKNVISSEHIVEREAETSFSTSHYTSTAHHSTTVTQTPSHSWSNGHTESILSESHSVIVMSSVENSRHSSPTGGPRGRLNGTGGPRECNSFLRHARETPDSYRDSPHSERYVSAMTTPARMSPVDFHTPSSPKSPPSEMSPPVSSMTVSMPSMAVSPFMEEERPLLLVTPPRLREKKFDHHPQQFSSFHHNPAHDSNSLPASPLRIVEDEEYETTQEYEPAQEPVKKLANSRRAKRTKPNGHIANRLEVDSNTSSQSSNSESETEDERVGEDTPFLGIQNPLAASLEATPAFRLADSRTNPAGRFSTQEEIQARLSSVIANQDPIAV
Neurogenic locus notch homolog protein 3 (Homo sapiens), sequence (Q9UM47 whole entry, looked up): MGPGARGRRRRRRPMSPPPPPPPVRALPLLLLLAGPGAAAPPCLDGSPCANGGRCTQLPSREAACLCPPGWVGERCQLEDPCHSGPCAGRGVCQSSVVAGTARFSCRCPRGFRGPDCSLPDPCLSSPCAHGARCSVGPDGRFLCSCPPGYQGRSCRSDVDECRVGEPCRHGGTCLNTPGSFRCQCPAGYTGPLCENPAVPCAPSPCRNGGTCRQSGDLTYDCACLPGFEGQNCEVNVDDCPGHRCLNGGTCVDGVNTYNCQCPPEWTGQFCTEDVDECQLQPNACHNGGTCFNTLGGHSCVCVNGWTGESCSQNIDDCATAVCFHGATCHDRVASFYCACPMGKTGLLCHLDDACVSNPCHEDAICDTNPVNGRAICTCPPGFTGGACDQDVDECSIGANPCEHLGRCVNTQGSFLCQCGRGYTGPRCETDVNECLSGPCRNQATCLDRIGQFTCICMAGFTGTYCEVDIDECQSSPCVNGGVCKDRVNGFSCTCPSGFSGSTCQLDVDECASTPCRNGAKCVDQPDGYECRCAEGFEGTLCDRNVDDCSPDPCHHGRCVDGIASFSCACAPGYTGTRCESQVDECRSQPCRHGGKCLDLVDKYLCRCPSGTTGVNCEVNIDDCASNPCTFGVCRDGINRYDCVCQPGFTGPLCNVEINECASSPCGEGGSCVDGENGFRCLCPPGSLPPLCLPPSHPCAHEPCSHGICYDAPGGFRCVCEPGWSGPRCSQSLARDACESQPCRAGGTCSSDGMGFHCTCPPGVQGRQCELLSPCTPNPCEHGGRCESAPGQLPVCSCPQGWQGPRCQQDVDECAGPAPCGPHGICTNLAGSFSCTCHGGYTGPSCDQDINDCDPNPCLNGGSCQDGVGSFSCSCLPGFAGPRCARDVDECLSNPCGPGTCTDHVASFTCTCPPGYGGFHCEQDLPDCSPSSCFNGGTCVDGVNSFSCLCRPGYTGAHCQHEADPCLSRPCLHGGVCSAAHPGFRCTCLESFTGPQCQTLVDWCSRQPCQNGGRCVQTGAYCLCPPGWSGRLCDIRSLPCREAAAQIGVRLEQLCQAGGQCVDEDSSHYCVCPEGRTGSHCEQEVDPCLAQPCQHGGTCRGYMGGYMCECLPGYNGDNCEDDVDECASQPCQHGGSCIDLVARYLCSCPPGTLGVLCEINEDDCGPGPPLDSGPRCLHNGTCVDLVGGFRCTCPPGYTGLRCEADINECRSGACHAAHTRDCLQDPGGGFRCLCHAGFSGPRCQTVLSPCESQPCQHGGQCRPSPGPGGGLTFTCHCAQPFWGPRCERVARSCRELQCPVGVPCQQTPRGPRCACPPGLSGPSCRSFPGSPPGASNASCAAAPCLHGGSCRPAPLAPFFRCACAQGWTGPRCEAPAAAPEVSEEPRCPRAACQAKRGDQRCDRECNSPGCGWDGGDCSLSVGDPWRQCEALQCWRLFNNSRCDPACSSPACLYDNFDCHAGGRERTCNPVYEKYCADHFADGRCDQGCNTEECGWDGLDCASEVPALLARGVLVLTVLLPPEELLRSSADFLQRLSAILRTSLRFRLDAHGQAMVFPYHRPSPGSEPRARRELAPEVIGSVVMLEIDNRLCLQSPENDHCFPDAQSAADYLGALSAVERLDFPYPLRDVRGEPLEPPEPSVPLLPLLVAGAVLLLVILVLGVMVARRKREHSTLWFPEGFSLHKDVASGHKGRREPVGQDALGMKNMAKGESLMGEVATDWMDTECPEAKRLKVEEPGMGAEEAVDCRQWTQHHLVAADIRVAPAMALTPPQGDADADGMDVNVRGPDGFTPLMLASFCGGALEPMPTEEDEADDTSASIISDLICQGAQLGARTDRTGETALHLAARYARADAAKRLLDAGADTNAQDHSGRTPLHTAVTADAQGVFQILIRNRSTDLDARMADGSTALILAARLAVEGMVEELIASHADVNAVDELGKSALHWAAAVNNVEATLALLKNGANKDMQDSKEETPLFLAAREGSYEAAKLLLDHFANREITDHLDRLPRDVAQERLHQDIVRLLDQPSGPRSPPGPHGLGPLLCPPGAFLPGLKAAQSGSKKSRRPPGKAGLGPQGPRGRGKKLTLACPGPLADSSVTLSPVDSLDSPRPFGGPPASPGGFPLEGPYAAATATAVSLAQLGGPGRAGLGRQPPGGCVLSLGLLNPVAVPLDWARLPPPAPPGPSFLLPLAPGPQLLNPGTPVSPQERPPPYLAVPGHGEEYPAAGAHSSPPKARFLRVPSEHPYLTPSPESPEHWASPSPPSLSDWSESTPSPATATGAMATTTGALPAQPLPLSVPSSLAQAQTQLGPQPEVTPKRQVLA
Torsin-1A-interacting protein 2 (Homo sapiens), sequence (Q8NFQ8 whole entry, looked up): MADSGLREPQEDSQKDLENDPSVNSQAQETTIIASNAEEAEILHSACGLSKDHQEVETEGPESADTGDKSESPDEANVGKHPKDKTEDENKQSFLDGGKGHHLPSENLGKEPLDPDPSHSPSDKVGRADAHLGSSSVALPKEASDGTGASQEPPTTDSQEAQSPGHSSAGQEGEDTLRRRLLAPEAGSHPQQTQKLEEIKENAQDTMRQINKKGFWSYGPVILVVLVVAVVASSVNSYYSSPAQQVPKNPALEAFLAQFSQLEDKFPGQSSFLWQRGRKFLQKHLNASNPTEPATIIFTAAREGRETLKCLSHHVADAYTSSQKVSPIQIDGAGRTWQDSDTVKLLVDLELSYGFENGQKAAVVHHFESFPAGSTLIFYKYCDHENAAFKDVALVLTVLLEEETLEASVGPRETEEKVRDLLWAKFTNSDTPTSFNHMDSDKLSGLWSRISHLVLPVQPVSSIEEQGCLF

Compound	composite z-score [1]	composite z-score [2]	composite z-score [3]	composite z-score [4]	composite z-score [5]	composite z-score [6]	composite z-score [7]	z-score [8]	composite z-score [9]	composite z-score [10]	composite z-score [11]	z-score [12]	z-score [13]	z-score [14]	composite z-score [15]	z-score [16]	composite z-score [17]	composite z-score [18]	composite z-score [19]	composite z-score [20]
C[N+](C)(C)CCCC[C@@H]1NC(=O)[C@@H]2C[C@H](C(=O)NCc3ccc(F)cc3)[C@H](c3ccc(O)cc3)N2C1=O	0.315	-0.4	-0.148	-0.447	-1.3	1.3	1.38	0.337 (inactive)	-0.936	-0.201	0.116	0.166 (inactive)	0.519 (inactive)	0.425 (inactive)	1.76	-0.66 (inactive)	-0.139	0.401	-0.146	-0.271
COc1ccc([Si](C)(C)[C@H]2[C@H](CCO)O[C@@]3(C(=O)N(Cc4ccc(NC(=O)[C@H](C)O)cc4)c4ccccc43)[C@@H]2C)cc1	-0.184	0.485	-0.0508	0.663	1.19	1.54	1.19	-4.06 (inactive)	0.292	0.0401	1.58	2.39 (inactive)	-1.36 (inactive)	4.78 (inactive)	2.19	1.38 (inactive)	-0.142	0.862	0.762	0.0337
Cc1ccc(S[C@]2(C(=O)NCC(F)(F)F)CC(=O)N(Cc3ccccc3C(F)(F)F)[C@@H]2c2ccc(CO)cc2)cc1	0.953	-0.0728	-0.1	-0.0379	-1.14	-0.401	0.573	-1.82 (inactive)	-0.606	-0.191	0.895	-0.837 (inactive)	0.0848 (inactive)	-0.203 (inactive)	1.67	-0.254 (inactive)	0.145	-0.872	-0.462	-0.0416
CC(C)N1C(=O)c2ccccc2[C@@H](C(=O)NCC(F)(F)F)[C@@H]1c1ccc(CO)cc1	0.277	-1.16	-0.133	-0.0347	-1.07	0.156	1.21	0.0294 (inactive)	-0.0934	-0.169	-0.57	0.125 (inactive)	-0.637 (inactive)	0.0898 (inactive)	0.952	-0.199 (inactive)	-0.117	0.157	-0.59	-0.123
COc1ccc([Si](C)(C)[C@@H]2[C@@H](CC(=O)N3Cc4ccccc4C[C@H]3CO)O[C@]3(C(=O)N(Cc4ccc(N5CCOC5=O)cc4)c4ccccc43)[C@H]2C)cc1	-0.169	0.669	-0.178	0.284	0.405	1	1.09	-2.85 (inactive)	0.27	0.0274	1.57	-0.631 (inactive)	0.693 (inactive)	3.78 (inactive)	1.56	1.36 (inactive)	-0.133	1.55	1.13	-0.0947
CN(C)CCCCNC(=O)[C@H]1C[C@H]2C(=O)N3CCC[C@H]3C(=O)N2[C@H]1c1cccc(OCCO)c1	0.429	0.76	-0.0386	0.0348	-0.182	1.94	1.28	3.81 (inactive)	0.081	0.565	1.1	0.752 (inactive)	1.68 (inactive)	0.751 (inactive)	3.09	-0.101 (inactive)	0.0164	0.866	0.476	-0.0968
CC(C)N1C(=O)C[C@@](C(=O)NCCN2CCOCC2)(c2ccc([N+](=O)[O-])cc2)[C@H]1c1ccc(CO)cc1	0.489	-0.32	-0.21	-0.692	-0.575	0.543	0.851	1.08 (inactive)	-1.1	-0.0708	0.266	-1.77 (inactive)	-0.274 (inactive)	-1.76 (inactive)	3.61	0.214 (inactive)	-0.001	0.193	-0.958	-0.228
COC(=O)c1cccc([C@H]2OC(=CC(=O)OC(C)C)C[C@@H](c3cccc(C(=O)OC)c3)O2)c1	-0.3	2.67	0.357	1.14	1.08	1.4	1.12	0.946 (inactive)	0.902	-0.289	1.55	-0.132 (inactive)	-2.24 (inactive)	-1.39 (inactive)	3.6	-0.259 (inactive)	0.272	1.22	0.974	0.0297
CC(C)C[C@@H]1NC(=O)[C@@]23C(=O)N[C@@H](Cc4ccccc4)C2[C@H](C)[C@@]2(C)O[C@H]2C3/C=C/C/C=C\CNC(=O)CNC1=O (stereo not given in full)	-0.351	0.0664	-0.13	0.573	0.0474	0.458	0.325	-0.866 (inactive)	-0.175	-0.48	0.514	-0.135 (inactive)	-1.1 (inactive)	-0.159 (inactive)	2.23	-0.52 (inactive)	0.0207	0.609	0.53	-0.0812
CCOc1cc(C(O)C2C=CC3C(=O)N(c4ccccc4)C(=O)C3N2Nc2ccccc2F)ccc1O (stereo not given)	2.51	0.112	0.252	0.334	0.935	2.06	1.37	0.118 (inactive)	1.51	0.02	0.196	1.54 (inactive)	-0.428 (inactive)	1.81 (inactive)	3.01	-0.199 (inactive)	0.615	-0.596	0.0983	0.561
